# Test results published in PubChem BioAssay (Tox21).
# “And” between values parts separate entries of the source, which are not always exact repeats. Equal values may be shown once. Inconclusive results are not listed. A call without a number means that no potency is given here. More than one record can exist for a structure, and the calls need not agree. The source made the active and inactive calls. The call rests on the fitted dose curve; in most records, active means well fitted cell-killing curve with a large enough effect in the repeat runs; inconclusive means weak or mixed curves, or effect the other way; inactive means flat fitted curve, though single readings scatter.
# Assay: qHTS RealTime-Glo MT Cell Viability Assay in HEK293 cells - 32 hour (AID 1224868); further: nearly all actives have a fitted effect of over 50% in size
# Conditions: RealTime-Glo luminescence; series mostly up to 76.8 µM
# Method in brief: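 Cells + reagent dispensed (600 cells/well, HEK293) → 5 h at 37 C/5% CO2 → 23 nL compound in DMSO pinned → 40 h at 37 C → luminescence read at 0, 8, 16, 24, 32, 40 h.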
# Potency means the concentration at half of the fitted maximal effect.
row,SMILES,Potency
1,COC(=O)c1ccccc1O,inactive
2,CCOC(=O)/C=C\C(=O)OCC,inactive
3,C/C=C(C)/C=C/C=C(C)C,inactive
4,Oc1ccc2ccccc2c1,inactive
5,COC(=O)c1ccc(C(=O)OC)cc1,39.4 µM (active) and inactive
6,Clc1cc(Cl)c(Cl)cc1Cl,inactive
7,CC1(C)O[C@@H]2C[C@H]3[C@@H]4C[C@H](F)C5=CC(=O)CC[C@]5(C)[C@H]4[C@@H](O)C[C@]3(C)[C@]2(C(=O)CO)O1,inactive
8,O=C(c1ccc(O)cc1)c1ccc(O)cc1O,inactive
9,CCCCC(CC)COC(=O)CCCCCCCC(=O)OCC(CC)CCCC (stereo unspecified),6.17 µM (active) and inactive
10,COC(=O)Nc1nc2ccc(Sc3ccccc3)cc2[nH]1,692 nM (active) and 848 nM (active)
11,CC1(C)CC(N=C=O)CC(C)(CN=C=O)C1 (stereo unspecified),inactive
12,NCCc1ccc(O)c(O)c1,inactive
13,CC(C)(C)C1CCC(O)CC1 (stereo unspecified),inactive
14,CCCCC(CC)COC(C)=O (stereo unspecified),inactive
15,CC1COc2ccccc2N1C(=O)C(Cl)Cl (stereo unspecified),inactive
16,S=c1nc[nH]c2nc[nH]c12,16.9 µM (active)
